According to PubChem BioAssay (EPA / NIEHS):
Values joined by “and” are separate entries in the source; they are usually repeats but may differ in a detail not shown here. Equal entries are not always repeated. Inconclusive results are not listed. Where a structure was tested more than once in an assay, its records may differ in their call. Active and inactive are the calls of the source. Rule for the calls, unless noted: active = hit-call score of the fitted dose curve at least 0.9, where 1 is the maximum; inactive = score below 0.9.

Legend:
[1] = molecular target: Estrogen receptor (Homo sapiens) (UniProt P03372); assay: CCTE_Deisenroth_AIME_384WELL_LUC_Shift: CCTE's 384-well Estrogen Receptor Transactivation Assay with AIME metabolic competence data shift (ERTA luciferase; difference in metabolism positive and negative), Deisenroth Lab (AID 2284041);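 note: shift is response with S9 minus without S9 so positive means metabolism raised ER signal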
Sequence of Estrogen receptor (Homo sapiens) (P03372 whole entry, looked up): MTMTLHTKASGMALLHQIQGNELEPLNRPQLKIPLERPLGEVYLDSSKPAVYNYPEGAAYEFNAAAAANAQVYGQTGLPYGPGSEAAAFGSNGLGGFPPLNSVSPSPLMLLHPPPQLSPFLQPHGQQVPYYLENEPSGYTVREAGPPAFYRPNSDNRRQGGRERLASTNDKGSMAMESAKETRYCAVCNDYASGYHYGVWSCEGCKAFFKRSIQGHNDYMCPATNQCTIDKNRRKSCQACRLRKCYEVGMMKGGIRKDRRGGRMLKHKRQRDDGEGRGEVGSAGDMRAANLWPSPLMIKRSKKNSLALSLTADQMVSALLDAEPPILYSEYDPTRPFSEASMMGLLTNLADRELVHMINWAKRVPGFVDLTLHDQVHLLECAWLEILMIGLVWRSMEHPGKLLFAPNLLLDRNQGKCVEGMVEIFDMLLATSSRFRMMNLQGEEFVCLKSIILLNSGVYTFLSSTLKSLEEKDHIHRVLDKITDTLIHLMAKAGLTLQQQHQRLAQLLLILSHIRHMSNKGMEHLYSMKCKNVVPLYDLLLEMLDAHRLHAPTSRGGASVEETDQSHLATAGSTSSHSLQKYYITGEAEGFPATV
Outline: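 Here, parent compounds undergo 2 h phase I metabolism by PB/BNF-induced rat S9 before 24 h transactivation in VM7Luc4E2 cells; the curve models S9-positive minus S9-negative response over a 10-point series.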

[2] = CCTE_Shafer_MEA_dev_active_electrodes_number: CCTE's Neural Network Formation Assay for Number of Active Electrodes, Shafer Lab (AID 2284040; active = hit-call score of the fitted dose curve at least 0.9, where 1 is the maximum;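 note: potency for loss of active electrodes versus DMSO so lower counts are hits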)
Outline: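 Primary rat cortical neurons on 16-electrode MEA wells, exposed from day 0 through day 12 with compound renewed at DIV 5 and 9 feeds. Active electrodes (mean firing ≥5 spikes/min) counted at DIV 5, 7, 9, 12; trapezoidal AUC across days, loss-of-signal versus DMSO.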

[3] = CCTE_Shafer_MEA_dev_burst_rate: CCTE's Neural Network Formation Assay for Burst Rate, Shafer Lab (AID 2284042);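 for AC50: potency for loss of burst rate below DMSO control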
Outline: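 Rat primary cortical cultures on PEI/laminin MEA; compound from plating, re-dosed at DIV 5, 9 media change. Single-electrode bursts/recording length, well mean of active electrodes; AUC over DIV 5–12 recordings; loss-of-signal vs DMSO.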

[4] = CCTE_Shafer_MEA_dev_burst_duration_mean: CCTE's Neural Network Formation Assay for Mean Burst Duration, Shafer Lab (AID 2284045);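 for AC50: curve fitted for loss meaning shorter burst duration than DMSO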
Outline: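 Primary rat cortical neurons on PEI-coated 16-electrode MEA wells, exposed from plating through day 12 with compound renewed at DIV 5 and 9; spontaneous activity recorded days 5, 7, 9, 12. Well-mean burst duration collapsed as trapezoidal AUC, fitted for loss versus DMSO.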

[5] = CCTE_Shafer_MEA_dev_interburst_interval_mean: CCTE's Neural Network Formation Assay for Mean Interburst Interval, Shafer Lab (AID 2284046);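 note: well-mean interburst interval of bursting electrodes as AUC over four recording days; curve fitted for decrease in interburst interval relative to DMSO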
Outline: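 Rat cortical neurons, 1.5 x 10^5 cells/well, 48-well MEA; compound from day 0 through DIV 12, media and treatment renewed DIV 5/9. Recordings DIV 5, 7, 9, 12; well-mean interburst interval → trapezoidal AUC, loss direction vs DMSO.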

[6] = CCTE_Shafer_MEA_dev_inter_network_spike_interval_mean: CCTE's Neural Network Formation Assay for Mean Inter-network Spike Interval, Shafer Lab (AID 2284047);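 for AC50: potency for a decrease in mean inter-network spike interval below DMSO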
Outline: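 Primary rat cortical neurons on PEI-coated 48-well MEAs (16 electrodes/well) were exposed from plating day 0 to DIV 12, with dosing renewed at DIV 5 and 9. Recordings at DIV 5, 7, 9, 12 were collapsed by trapezoidal AUC, loss-of-signal fit vs DMSO.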

[7] = CCTE_Shafer_MEA_dev_network_spike_number: CCTE's Neural Network Formation Assay for Number of Network Spikes, Shafer Lab (AID 2284048);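 note: synchronized bursts across electrodes counted on days 5 7 9 12 and integrated as AUC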;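 for AC50: fit as a loss of signal meaning fewer network spikes than DMSO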
Outline: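 Primary rat cortical neurons were seeded at 1.5 x 10^5 cells/well on PEI-coated 16-electrode MEA wells with laminin, exposed from plating day 0, compound renewed at DIV 5 and 9. Network spikes were recorded on days 5, 7, 9, 12 and summarized as trapezoidal AUC versus DMSO.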

[8] = CCTE_Shafer_MEA_dev_network_spike_peak: CCTE's Neural Network Formation Assay for Mean Number of Electrodes in Network Spike, Shafer Lab (AID 2284049);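 note: fitted for loss of signal meaning fewer electrodes in network spikes than DMSO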
Outline: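 Continuous 12-day exposure of rat cortical cultures, starting at plating, on MEA plates. Endpoint: electrodes participating in network-spike peaks, AUC across DIV 5–12, DMSO as negative control.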

[9] = CCTE_Shafer_MEA_dev_spike_duration_mean: CCTE's Neural Network Formation Assay for Mean Spike Duration, Shafer Lab (AID 2284051);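 note: mean network spike duration pooled as area under curve over DIV 5 to 12 recordings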;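 for AC50: potency for a decrease in mean network spike duration versus DMSO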
Outline: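 Rat cortical primary cultures, 48-well MEA (16 electrodes/well); compound from plating, renewed DIV 5, 9. Network spike duration (AxIS adaptive detector) recorded DIV 5/7/9/12, combined as trapezoidal AUC; loss direction vs DMSO.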

[10] = CCTE_Shafer_MEA_dev_network_spike_duration_std: CCTE's Neural Network Formation Assay for Standard Deviation of Network Spike Duration, Shafer Lab (AID 2284052);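 note: area under curve of spike duration SD across recording days 5 to 12; hits are decreases in network spike duration SD versus DMSO vehicle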
Outline: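 Rat cortical cultures, 1.5 x 10^5 cells/well, exposed continuously from plating to DIV 12 with media/compound renewal at DIV 5, 9. Spontaneous activity recorded DIV 5/7/9/12, AxIS adaptive spike detector; AUC across days; negative direction vs DMSO.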

[11] = CCTE_Shafer_MEA_dev_per_network_spike_spike_number_mean: CCTE's Neural Network Formation Assay for Mean Number of Spikes in a Network Spike, Shafer Lab (AID 2284053);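 for AC50: fitted as decrease in spikes per network spike relative to DMSO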
Outline: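 Rat cortical primary cultures on 48-well MEA; compound from day 0, re-dosed with full media change DIV 5, 9. Recorded DIV 5, 7, 9, 12; spikes in 0.05 s window at network-spike peak ÷ total network spikes; AUC; loss vs DMSO.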

[12] = CCTE_Shafer_MEA_dev_per_network_spike_spike_percent: CCTE's Neural Network Formation Assay for Percent of Spikes in a Network Spike, Shafer Lab (AID 2284054)
Outline: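 Primary rat cortical neurons on 16-electrode MEA wells (PEI-coated, laminin at plating), exposed from day 0 with renewal at DIV 5 and 9; spikes within 0.05 s of network-spike peaks over total spikes, AUC across days 5, 7, 9, 12.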

[13] = UKN5_HCS_SBAD2_cell_viability: Viability Assessment in the University of Konstanz (UKN) Leist Lab Neurite Outgrowth Assay in human iPSC-derived immature Dorsal Root Ganglia Neurons (UKN5) (AID 2284056)
Outline: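 iPSC-derived immature peripheral neurons (SBAD2) seeded on Matrigel with CHIR99021, SU5402 and DAPT, dosed 1 h later for 24 h. Viability from Hoechst H-33342 and calcein-AM live staining, high-content imaging; bidirectional fit versus DMSO.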

[14] = CCTE_Shafer_MEA_dev_LDH: CCTE's Lactate Dehydrogenase Assay for Cytotoxicity in the Neural Network Formation Assay, Shafer Lab (AID 2284068; active = hit-call score of the fitted dose curve at least 0.9, where 1 is the maximum;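 note: exposure for twelve days from plating with re-dosing on DIV 5 and 9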)
Outline: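 Rat cortical primary neurons, MEA culture; dosing day 0–12, full medium plus compound exchange DIV 5, 9. Read-out: LDH enzyme activity, spectrophotometric. DMSO = negative control/baseline; signal loss → cytotoxicity.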

[15] = UKN5_HCS_SBAD2_neurite_outgrowth: University of Konstanz (UKN) Leist Lab Neurite Outgrowth Assay in human iPSC-derived immature Dorsal Root Ganglia Neurons (UKN5) (AID 2284070); conditions: actives raise or lower the signal
Outline: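 Read-out: calcein-AM-stained neurite area by high-content imaging, Hoechst H-33342 for viability, after 24 h exposure of iPSC-derived immature dorsal root ganglia neurons. Activity fitted in both directions relative to DMSO baseline.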

[16] = CCTE_Shafer_MEA_dev_AB: CCTE's Alamar Blue Assay for Cytotoxicity in the Neural Network Formation Assay, Shafer Lab (AID 2284083; active = hit-call score of the fitted dose curve at least 0.9, where 1 is the maximum;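 note: resazurin reduction fluorescence as viability of cultured neurons; twelve days of exposure from plating with re-dosing on DIV 5 and 9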)
Outline: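 Rat cortical primary cultures, 1.5 x 10^5 cells/well on MEA; continuous compound exposure over 12 days of network development, re-dosed with full medium change DIV 5 and 9. Alamar Blue fluorescence; loss of signal = cytotoxicity vs DMSO baseline.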

[17] = CCTE_Shafer_MEA_dev_mutual_information_norm: CCTE's Neural Network Formation Assay for Mutual Information Normalization, Shafer Lab (AID 2284091);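 for AC50: mutual information between electrodes summarised as area under curve across four recording days; potency is for a decrease in mutual information relative to DMSO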
Outline: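 Rat cortical cultures, 48-well MEA, continuous exposure DIV 0–12 with full media/compound change DIV 5 and 9. Readout: inter-electrode mutual information, AxIS adaptive spike detection; AUC across DIV 5/7/9/12 recordings; DMSO baseline, negative fitting direction.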

[18] = CCTE_Shafer_MEA_dev_correlation_coefficient_mean: CCTE's Neural Network Formation Assay for Mean Correlation Coefficient, Shafer Lab (AID 2284093);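 for AC50: well mean pairwise spike train correlation integrated as AUC over recording days 5 to 12; potency fitted for loss of correlation relative to DMSO vehicle wells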
Outline: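 Rat cortical cultures, 1.5 x 10^5 cells/well, dosed from day 0 for 12 days. Spontaneous spikes recorded DIV 5/7/9/12; electrode-pair correlation coefficients averaged, AUC taken. Fit in loss direction vs DMSO.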

[19] = CCTE_Shafer_MEA_acute_AB: CCTE's Alamar Blue Assay for Cytotoxicity in the Neural Acute Assay, Shafer Lab (AID 2284069; active = hit-call score of the fitted dose curve at least 0.9, where 1 is the maximum;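 note: active compounds lower the viability signal compared with DMSO wells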)
Outline: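 Read-out: resazurin fluorescence (ex 544, em 590 nm) after CTB reagent at 1:6 dilution in fresh media. Cells: primary rat cortical neuron networks, DIV 13 or 15, chemically exposed on MEA plates; DMSO as negative control/baseline.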

DIO3 (gene 1735) = assay: CCTE_GLTED_hDIO3: CCTE's human Deiodinase 3 (DIO3) Inhibition Assay, Great Lakes Toxicology and Ecology Division (GLTED) Lab (AID 2284055; active = hit-call score of the fitted dose curve at least 0.9, where 1 is the maximum;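 note: potency is for inhibition seen as loss of released iodide signal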)
Outline: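 Absorbance from the Sandell-Kolthoff reaction reports iodide released by human DIO3 during a 3-hour incubation with chemical. Inhibition scored as signal loss against DMSO controls.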

Measured: AC50

O=C1CCCN1
inactive: [1]

CCOP(=S)(OCC)Oc1nc(Cl)c(Cl)cc1Cl
inactive: [3] | [4] | [5] | [6] | [7] | [10] | [11] | [12] | [13] | [15] | [17]
active: [2] 22.5 µM and 6.77 µM and 22.1 µM | [3] 17.1 µM | [5] 15.2 µM and 15 µM | [7] 23 µM and 3.97 µM | [8] 23 µM and 10 µM and 23.1 µM | [9] 23 µM and 15 µM and 21.7 µM | [10] 22700 nM | [11] 22.1 µM and 23.9 µM | [12] 23.4 µM and 20.2 µM | [14] 13.2 µM and 13.7 µM and 24.3 µM | [16] 18.2 µM and 22.5 µM and 24 µM | [17] 23.2 µM and 15 µM | [18] 23.5 µM and 15 µM and 20.4 µM

CC(=O)c1cc(C(C)(C)C)cc2c1CCC2(C)C
inactive: [1]

CNC
inactive: [1]

ClC(Cl)=C(Cl)C(Cl)=C(Cl)Cl
inactive: [1]

C=C(C)C(=O)[O][Sn]([CH2]CCC)([CH2]CCC)[CH2]CCC
inactive: [6]
active: [2] 26.6 nM | [3] 0.0225 µM | [4] 26.6 nM | [5] 48.2 nM | [7] 21.8 nM | [8] 39.4 nM | [9] 31.2 nM | [10] 13 nM | [11] 30.1 nM | [12] 1.98 µM | [13] 246 nM | [14] 1.98 µM | [19] 4.69 µM | [15] 0.127 µM | [16] 91.5 nM | [17] 12.3 nM | [18] 28.8 nM

CCCCCCCCSC(=O)Oc1cc(Cl)nnc1-c1ccccc1
inactive: [1]

CCOC(=O)Nc1cccc(OC(=O)Nc2ccccc2)c1
inactive: [1]

[O-][Cl+2]([O-])O
inactive: [1]

O=C1C2(Cl)C3(Cl)C4(Cl)C(Cl)(Cl)C5(Cl)C3(Cl)C1(Cl)C5(Cl)C24Cl (centres undefined)
active: [2] 4580 nM | [3] 3.99 µM | [5] 3750 nM | [6] 1.31 nM | [7] 3180 nM | [8] 5380 nM | [9] 5430 nM | [10] 28 nM | [11] 341 nM | DIO3 (gene 1735) 4.51 µM | [14] 8.19 µM | [15] 14.6 µM | [16] 8770 nM | [17] 125 nM | [18] 1150 nM
inactive: [4] | [13] | [19]

CC(=O)[O][Hg][c]1ccccc1
active: [2] 14.6 nM | [3] 0.0117 µM | [4] 9.63 nM | [5] 9.58 nM | [6] 25.5 nM | [7] 9.11 nM | [8] 14.5 nM | [9] 12.1 nM | [10] 11.2 nM | [11] 23.8 nM | [12] 0.0173 µM | [14] 0.0183 µM | [19] 20 µM | [16] 22 nM | [17] 8.2 nM | [18] 15.9 nM
inactive: [1]

COc1ccc(C=O)cc1
inactive: [1]

c1cc[c]([Hg][c]2ccccc2)cc1
active: [1] 365 nM

COP(=O)(OC)O/C(=C\Cl)c1cc(Cl)c(Cl)cc1Cl
inactive: [1] | [3] | [4] | [5] | [6] | [7] | [9] | [10] | [11] | [12] | [16] | [17] | [18]
active: [2] 78.5 µM and 51.5 µM | [8] 86.9 µM and 12.5 µM | [9] 84200 nM | [14] 50 µM and 51.5 µM | [16] 50000 nM
